# Bioassay records as filed in PubChem.
# WRN helicase inh: WRN helicase (human) inhibition | WRN helicase unwinding, fluorescent forked duplex, kinetic | Potency, µM (top dose mostly 114 µM), for inactives: top-dose activity change, negative = inhibition, actives largely listed as inhibitors | Q14191 | hit rate 0.46% among 360,000; further: on the % scale 0 is the no-effect control and ±100 the full control effect; nearly all actives have a fitted effect of over 55% in size
#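 Kinetic fluorescence helicase assay: unwinding of a quenched forked DNA duplex (100 nM final) with 2 mM ATP final raises red fluorescence (525/598 nm). Compounds sat 15 min at room temperature with 20 nM WRN beforehand.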
# Pol eta inh-1: blocks human DNA polymerase eta activity. hit rate 1.2% among 390,000. AID 588591. Potency, µM (titrated, usually from 114 µM), for inactives: top-dose activity change, negative = inhibition, most hits filed as inhibitors. recombinant Pol eta, fluorescent DNA replication assay. Q9Y253; further: on the % scale 0 is the no-effect control and ±100 the full control effect
#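 Pol eta at 10 nM preincubated with compounds 15 min at room temperature; reaction started with fluorescent substrate (50 nM final) and read kinetically at 0 and 10 min.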
# Pol kappa inh-1: DNA polymerase kappa (human) inhibition | Potency, µM (highest dose often 107 µM), inactives show at the top dose activity, negative = inhibition, hits mostly inhibitors | purified Pol kappa, fluorescent DNA synthesis assay, 10 min | hit rate 0.53% among 400,000 | Q9UBT6; further: on the % scale 0 is the no-effect control and ±100 the full control effect
#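 Kinetic fluorescence readout at 0 and 10 min followed reaction start with substrate at 50 nM final. Beforehand, enzyme (10 nM Pol kappa) stood 15 min with compound at room temperature; buffer-only wells were negative controls.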
# L3MBTL1 inh: L3MBTL1 (human) inhibition. AlphaScreen L3MBTL1–H3K9me1 peptide binding. Q9Y468. hit rate 0.66% among 230,000. AID 485360. Potency, µM (highest dose often 57.1 µM), without a hit: at the highest dose activity, negative = inhibition, usual class: inhibitors; further: on the % scale 0 is the no-effect control and ±100 the full control effect; nearly all actives have a fitted effect of over 60% in size
#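 Read-out is AlphaScreen signal from streptavidin donor and nickel chelate acceptor beads (10 ug/mL final each) bridging L3MBTL1 (50 nM) and biotinylated K9-monomethylated H3(1-15) peptide (75 nM), after 30 min compound exposure at room temperature.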
# Pol iota inh: inhibitors of human DNA polymerase iota; Pol iota fluorescent replication assay, 10 min; hit rate 1% among 390,000; Potency, µM (doses to about 115 µM), inactives show at the highest dose activity, negative = inhibition, most hits filed as inhibitors
# Target sequence (Q9UNA4 whole entry, looked up): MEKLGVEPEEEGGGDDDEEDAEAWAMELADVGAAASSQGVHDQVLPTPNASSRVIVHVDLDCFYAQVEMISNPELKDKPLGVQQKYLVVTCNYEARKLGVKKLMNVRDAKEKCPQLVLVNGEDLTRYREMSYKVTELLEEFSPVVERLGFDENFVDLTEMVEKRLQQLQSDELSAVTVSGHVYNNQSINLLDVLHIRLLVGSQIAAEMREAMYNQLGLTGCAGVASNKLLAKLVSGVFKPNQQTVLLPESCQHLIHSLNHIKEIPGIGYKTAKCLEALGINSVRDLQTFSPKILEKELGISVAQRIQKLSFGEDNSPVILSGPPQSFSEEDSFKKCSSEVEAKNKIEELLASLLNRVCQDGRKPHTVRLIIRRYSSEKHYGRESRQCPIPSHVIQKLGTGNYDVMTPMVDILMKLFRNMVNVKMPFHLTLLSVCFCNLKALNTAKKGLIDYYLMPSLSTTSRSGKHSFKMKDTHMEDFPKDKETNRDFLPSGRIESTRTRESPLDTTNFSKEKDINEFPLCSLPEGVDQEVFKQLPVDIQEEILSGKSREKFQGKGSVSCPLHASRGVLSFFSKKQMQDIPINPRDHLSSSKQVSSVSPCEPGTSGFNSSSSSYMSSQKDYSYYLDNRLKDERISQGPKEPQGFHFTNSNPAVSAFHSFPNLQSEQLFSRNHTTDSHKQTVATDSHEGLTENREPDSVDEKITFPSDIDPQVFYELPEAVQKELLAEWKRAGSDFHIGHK
#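 Fluorescent replication assay read twice, at 0 min and 10 min after adding 50 nM (final) substrate. Enzyme (10 nM) and compounds were first incubated 15 min at room temperature; enzyme-free buffer wells were negative controls.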
# Pol beta inh: inhibitors of human DNA polymerase beta. P06746. Pol beta primer extension/strand displacement, fluorescence kinetic. Potency, µM (titrated, usually from 114 µM), inactives show at the highest dose activity change, negative = inhibition, usual class: inhibitors. hit rate 1.3% among 340,000. AID 485314; further: on the % scale 0 is the no-effect control and ±100 the full control effect
#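 Enzyme-only controls used 10 nM Pol beta; buffer lacking enzyme served as negative control. Compound preincubated 15 min, then 50 nM substrate added; 0 and 10 min reads at room temperature.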
# HEK293 tox: reduces HEK-293 cell viability in GALK counter-screen | shares compounds with Pol eta inh-1 | HEK-293 viability, ATP luminescence (CellTiter-Glo), 24/48 h | Potency, µM (series often up to 46.1 µM), for the others: top-dose activity change, negative = cytotoxicity, hits mostly inhibitors | hit rate 10% among 170 | AID 2547; further: on the % scale 0 is the no-effect control and ±100 the full control effect
# Pol kappa inh-2: Pol kappa (human) inhibition, cherry-pick confirmation | shares compounds with Pol eta inh-1 | purified Pol-kappa, fluorescent strand-displacement substrate | Potency, µM, hits mostly inhibitors | hit rate 76% among 920
# Pol eta inh-2: confirmation of human DNA polymerase eta inhibitors; shares compounds with Pol eta inh-1; Pol eta primer extension, TAMRA/BHQ fluorescence, 10 min; Potency, µM, usual class: inhibitors; hit rate 64% among 2,600
# Starred values were filed as active, the others as inactive; ? = inconclusive; · = no result shown; [ ] = another dose, or the depositor's remark. Only some compounds are listed: those with a hit (about 2.5% of all), similar ones and a draw of the others. The call rests on the fitted dose curve; in most records, active means well fitted curve in the direction sought with a large enough effect; inconclusive means small, poorly fitted or top-dose-only effect, or another doubt; inactive means no such curve, though single readings can be large; an effect the other way counts as inactive or inconclusive. Potency means the concentration at half of the fitted maximal effect.
SMILES,WRN helicase inh,Pol eta inh-1,Pol kappa inh-1,L3MBTL1 inh,Pol iota inh,Pol beta inh,Pol eta inh-2,others
COc1ccc(/C=N/NC(=O)c2[nH]c3ccc(Cl)cc3c2-c2ccccc2)c(C(=O)O)c1OC,?,79µM*,-6%,·,27%,-20%,38*,
O=C(CCc1nnc2ccc(NCc3ccco3)nn12)Nc1ccccc1F,-15%,?,-23%,·,?,?,·,
O=C(CCCl)Nc1nnc(SCC(=O)NC2CCCC2)s1,-7%,-10%,-7%,·,22%,-23%,·,
CCN(CC)c1ccc(/C=C/c2cc(Cl)nc3ccccc23)cc1,·,·,-14%,·,7%,·,·,
O=C(COC(=O)/C=C/c1ccc(F)cc1)NCc1ccco1,-2%[57.1 µM],-14%,-9%,-2%,46%,5%,·,
CN(C[C@H](CC1CCCCC1)N(C[C@H](Cc1ccccc1)N(CCc1ccccc1)N=O)N=O)N=O,-5%,0%,-10%,-12%,-23%,-12%,·,
Cc1sc2ncn(CC(=O)N(C)c3cccc(C(F)(F)F)c3)c(=O)c2c1S(=O)(=O)N1CCN(c2ncccn2)CC1,·,-16%,-31%,·,?,-1%,·,
CC(C)c1csc2nc3n(c(=O)c12)CCCCC3,-8%,-4%,-5%,4%,-3%,6%,·,
CCOc1ccccc1NC(=O)Cn1ccn(Cc2ccc(C)cc2)c(=O)c1=O,·,11%,0%,·,-25%,19%,·,
COc1ccc2c(c1)Oc1nc(-c3ccc(C)cc3)nc(SCC(=O)Nc3cccc(C(=O)O)c3)c1C2,·,·,·,·,·,·,·,Pol kappa inh-2=30*
CC(OC(=O)c1ccc(S(=O)(=O)NCc2ccco2)cc1)C(=O)Nc1ccc(Cl)cn1 (stereo not given),-34%,?,-19%,?,?,?,67*,
COc1ccc(NC(=O)CSc2sc3c(O)cc(=O)[nH]c3c2C#N)c(OC)c1,?,22µM*,?,·,2.5µM*,1.6µM*,?,Pol kappa inh-2=?
CC1=CC(=C(C#N)C#N)C=C(C)N1Cc1ccc(Cl)cc1,24%,-22%,-2%,·,16%,8%,·,
Cc1csc(NC(=O)c2cccn2C)n1,-11%,-6%,-6%,-6%,19%,35%,·,
CCN(CC)CCNC(=O)C1(c2ccccc2)CCCCC1,1%,-21%,-5%,·,38%,·,·,
O=C(O)c1cc(-c2ccc(-c3c(-c4ccc5c(c4)OCO5)noc3-c3ccsc3)cc2)nc2ccccc12,?,79µM*,-30%,-17%,?,-15%,·,Pol kappa inh-2=?
CC(C)c1ccc(OCC(=O)NC(Cc2c[nH]c3ccccc23)C(=O)O)cc1 (stereo not given),-2%,-9%,0%,·,13%,-4%,·,
COc1ccc(CNc2cccnc2Cl)cc1,-2%,·,·,·,·,·,·,
COC(=O)Cc1ccc(NC(=O)c2ccc(NC(=O)c3ccco3)cc2)cc1,-8%[57.1 µM],-2%,1%,·,65%,-23%,·,
O=C(CSc1nc2c(oc3ccccc32)c(=O)n1Cc1ccco1)Nc1cccc(Cl)c1,·,-2%,6%,·,-5%,17%,·,
C/C(=N\NC(=O)COc1ccccc1[N+](=O)[O-])c1cccc(NC(=O)c2ccncc2)c1,-24%,?,-13%,·,?,-20%,·,
O=C(O)CN1C(=O)/C(=C/c2ccc(-c3cccc(Cl)c3)o2)SC1=S,·,·,·,·,·,·,?,Pol kappa inh-2=34*
O=C(NCc1ccco1)c1c[nH]c2ccc(S(=O)(=O)Nc3ccc(F)cc3F)cc2c1=O,·,50µM*,-26%,·,?,?,·,Pol kappa inh-2=?
